Holding throughout (format): functional
The subject of experiment [1] is Plasmodium falciparum. The experiment is described as follows: GSK_TCMDC: Inhibition of Plasmodium falciparum 3D7 in whole red blood cells, using parasite LDH activity as an index of growth. Test compounds present at 2uM.
For experiment [2], the system named is Plasmodium falciparum. Put plainly: GSK_TCMDC: Inhibition of Plasmodium falciparum Dd2 in whole red blood cells, using parasite LDH activity as an index of growth. Test compounds present at 2uM.
The subject of another experiment is HepG2. The experiment is described as follows: GSK_TCMDC: Percent inhibition of human HepG2 cell line. Test compounds present at 10uM.

As to `CCN(CCCN1CCCCC1)c1cc(C)nc(Nc2ccc(C)cc2Cl)n1.O=C(O)C(F)(F)F`, the Inhibition worked out at 93% in the experiment with Plasmodium falciparum [1], 25% in the experiment on Plasmodium falciparum [2] and 44% in the experiment with HepG2.

`O=C(/C=C/c1cc(C(F)(F)F)ccc1F)NCCCCCN1CCC(c2c[nH]c3ccccc23)CC1`: the Inhibition was determined as 88% in the experiment with Plasmodium falciparum [1], 4% in the experiment with Plasmodium falciparum [2] and 39% with HepG2.

On to `COc1cc(NC(=O)c2nn(CCCN3CCC(N4CCCC4)CC3)cc2-c2ccc(Cl)c(Cl)c2)cc(OC)c1OC`, for which the Inhibition in the experiment on Plasmodium falciparum [1] is reported as 100%; in the experiment on Plasmodium falciparum [2], 100%; with HepG2, 76%.

Take `CC(=O)CCc1ccc(OCCN(Cc2ccccc2C(F)(F)F)c2ccc(C#N)c(C(F)(F)F)c2)cc1`: the figures for the Inhibition with Plasmodium falciparum [1], in the experiment on Plasmodium falciparum [2] and in the experiment on HepG2 were 100%, 87% and 14%, respectively.

Turning to `O=C(CCNc1ccnc(NCCc2ccccc2)n1)Nc1ccccc1.O=C(O)C(F)(F)F`, the figures for the Inhibition with Plasmodium falciparum [1], in the experiment on Plasmodium falciparum [2] and with HepG2 were 89%, 19% and 7%, respectively.

`Cc1cccc2nc(-c3cccc(-c4ccc(NC(=O)C5CC(=O)Nc6ccccc65)cc4)c3)[nH]c12` (configuration not stated): the Inhibition in the experiment with Plasmodium falciparum [1] is on record as 87%; in the experiment with Plasmodium falciparum [2] it was 56%; in the experiment on HepG2 it was 15%.

On to `Cc1cccc2nc(-c3ccc(-c4cccc(C(=O)NCCc5cn(C)cn5)c4)s3)[nH]c12`, for which the Inhibition in the experiment with Plasmodium falciparum [1] turned out to be 92%; in the experiment on Plasmodium falciparum [2] it was 17%; with HepG2, 27%.

For `CN/C(=N\O)NCCN(C)C.Cl`, the Inhibition in the experiment with Plasmodium falciparum [1] stood at 88%; with Plasmodium falciparum [2], 0%; in the experiment with HepG2, 0%.

With `CCN(CC)CCNc1ccnc2c3ccccc3n(C)c12`, the Inhibition with Plasmodium falciparum [1] is 100%; in the experiment on Plasmodium falciparum [2], 99%; in the experiment with HepG2 it was 14%.

As to `COc1cc(N)cc2sc(N)nc12`, the figures for the Inhibition in the experiment with Plasmodium falciparum [1], in the experiment on Plasmodium falciparum [2] and in the experiment on HepG2 were 99%, 99% and 0%, respectively.

For the compound `O=C(NC(=O)c1ccccc1O)c1ccccc1O`, the Inhibition with Plasmodium falciparum [1] stood at 97%; in the experiment with Plasmodium falciparum [2] it was 79%; in the experiment on HepG2, 0%.

Take `CCN(CC)CCN(Cc1ccc(-c2ccc(C(F)(F)F)cc2)cc1)C(=O)Cn1c(CCc2cccc(F)c2F)nc(=O)c2cccnc21.O=C(O)C(O)C(O)C(=O)O`: the Inhibition in the experiment with Plasmodium falciparum [1] is 100%; with Plasmodium falciparum [2] it was 89%; in the experiment with HepG2, 75%.

In the case of `O=C(Nc1n[nH]c2nc(-c3ccco3)c(Br)cc12)c1ccc(CN2CCCC2)cc1.O=C(O)C(O)C(O)C(=O)O`, the Inhibition was 100% in the experiment with Plasmodium falciparum [1], 53% with Plasmodium falciparum [2] and 1% in the experiment with HepG2.

Regarding `CCC[C@@H]([C@@H](CC1CCCCC1)C(=O)N[C@H](C(=O)Nc1nccs1)C(C)(C)SCCOCCOCC)N(O)C=O`, the Inhibition amounted to 100% with Plasmodium falciparum [1], 97% with Plasmodium falciparum [2] and 40% in the experiment with HepG2.

On to `CC[C@H](C)CNC(=O)c1cccc(-c2cccc(CN3CCC(N4CCCC4)CC3)c2)n1.O=C(O)C(F)(F)F`, for which the Inhibition with Plasmodium falciparum [1] was determined as 100%; in the experiment on Plasmodium falciparum [2] it was 86%; in the experiment with HepG2, 9%.

Regarding `Cc1sc(C)c(CNCCCNc2cc(=O)c3ccccc3[nH]2)c1Br.Cl`, the Inhibition with Plasmodium falciparum [1] is listed as 93%; with Plasmodium falciparum [2], 15%; in the experiment with HepG2, 0%.

`Cc1cc(N2Cc3ccccc3C2)nc(Nc2ccc(S(=O)(=O)N3CCOCC3)cc2)n1.Cl`: the Inhibition in the experiment with Plasmodium falciparum [1] amounted to 100%; in the experiment on Plasmodium falciparum [2], 85%; in the experiment on HepG2 it was 13%.

Turning to `C=C(NC(=O)c1cc(C)cc(C)c1)C(=O)OC`, the Inhibition in the experiment on Plasmodium falciparum [1] came to 95%; in the experiment with Plasmodium falciparum [2] it was 0%; with HepG2 it was 21%.

In the case of `Cc1cccc2nc(-c3cccc(-c4ccc(CNCc5cccc(N)c5)cc4)c3)[nH]c12.O=C(O)C(F)(F)F`, the Inhibition with Plasmodium falciparum [1] turned out to be 100%; in the experiment on Plasmodium falciparum [2], 93%; with HepG2, 19%.

The record behind these values is ChEMBL document CHEMBL1157539, “Thousands of chemical starting points for antimalarial lead identification” (Nature, 2010).
